Experimental findings from PubChem BioAssay (EPA / NIEHS) are described below.

Structures are written as SMILES. Inconclusive results are not listed. A structure can be active in one record and inactive in another. The source made the active and inactive calls. Rule for the calls: active = hit-call score of the fitted dose curve at least 0.9, where 1 is the maximum; inconclusive = response in the unintended direction; inactive = score below 0.9.

One may read the AC50 as the concentration giving half of the maximal activity seen.

Assay [1] can be described thus: ATG_XTT_Cytotoxicity: Cytotoxicity Assessment in the Attagene TRANS-FACTORIAL HepG2 Assay (AID 2283584). The gist of the method: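 Viability endpoint from XTT after 24 h chemical exposure of reporter-transfected human HepG2 liver cells; signal loss fitted relative to DMSO negative control.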
For assay [2], the target named is Cellular tumor antigen p53 (Homo sapiens) (UniProt P04637). The assay can be described thus: TOX21_p53_BLA_p2_ratio: Tox21 HCT-116 p53 Agonism Beta-lactamase Assay, Ratio, Phase 2 (AID 2283592). The gist of the method:
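Gain-of-signal p53 agonism was scored from the beta-lactamase FRET ratio (460/530 nm, 405 nm excitation) in HCT116 cells treated 16 h at 37C, 5% CO2, with DMSO serving as negative control and baseline.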

Assay [3] has the same target. The assay is described as follows: TOX21_p53_BLA_p3_ratio: Tox21 HCT-116 p53 Agonism Beta-lactamase Assay, Ratio, Phase 3 (AID 2283596). The method, boiled down:
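HCT116 p53-bla cells (4000/well) given compound in DMSO (217-fold dilution) after 5 h, incubated 16 h at 37C. CCF4-AM substrate 2 h at room temperature; 460/530 nm emission ratio, gain fitted against DMSO.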

Assay [4] can be described thus: TOX21_p53_BLA_p4_viability: Viability Assessment in the Tox21 HCT-116 p53 Agonism Beta-lactamase Assay, Phase 4 (AID 2283597).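 Note: hits lower the luminescence signal meaning cytotoxicity.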 The method, boiled down:
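Following a 16 h exposure at 37C, the treated HCT116 wells were first read for the FRET ratio. They were then lysed with CellTiter-Glo, and ATP luminescence was recorded after 30 min at room temperature.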

In assay [5] the target is Cellular tumor antigen p53 (Homo sapiens) (UniProt P04637). The assay is described as follows: TOX21_p53_BLA_p5_ratio: Tox21 HCT-116 p53 Agonism Beta-lactamase Assay, Ratio, Phase 5 (AID 2283599). The method, boiled down: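 HCT-116 p53-bla cells (4000/well) plated 5 h, dosed with compound (217-fold DMSO dilution) for 16 h at 37 C; CCF4-AM substrate 2 h at room temperature. Activity is the 460/530 nm emission ratio (405 nm excitation), fitted in gain-of-signal direction versus DMSO.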
Cellular tumor antigen p53 (Homo sapiens), sequence (P04637 whole entry, looked up): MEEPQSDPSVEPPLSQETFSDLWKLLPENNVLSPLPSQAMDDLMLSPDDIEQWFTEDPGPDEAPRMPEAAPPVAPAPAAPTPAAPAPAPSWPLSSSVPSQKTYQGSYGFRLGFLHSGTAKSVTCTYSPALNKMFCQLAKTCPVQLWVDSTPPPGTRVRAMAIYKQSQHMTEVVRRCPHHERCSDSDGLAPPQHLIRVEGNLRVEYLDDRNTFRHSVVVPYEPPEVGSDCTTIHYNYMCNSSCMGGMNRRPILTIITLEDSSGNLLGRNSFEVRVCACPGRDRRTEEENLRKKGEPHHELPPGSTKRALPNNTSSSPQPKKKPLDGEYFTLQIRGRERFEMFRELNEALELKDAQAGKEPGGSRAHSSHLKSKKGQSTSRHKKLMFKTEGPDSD

Assay [6] shares this target. The assay can be described thus: TOX21_p53_BLA_p4_ratio: Tox21 HCT-116 p53 Agonism Beta-lactamase Assay, Ratio, Phase 4 (AID 2283601). The method, boiled down: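 HCT-116 p53 beta-lactamase reporter cells (4000/well) preincubated 5 h, then compound (217-fold dilution of DMSO stock) for 16 h at 37C. CCF4-AM substrate added 2 h at room temperature; 460/530 nm emission ratio fitted upward versus DMSO.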

Assay [7] can be described thus: TOX21_p53_BLA_p3_viability: Viability Assessment in the Tox21 HCT-116 p53 Agonism Beta-lactamase Assay, Phase 3 (AID 2283593).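 Note: cells exposed to compound for 16 h before reading.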 The method, boiled down:
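HCT116 cells, 4000/well, dosed 5 h after plating by pin transfer (217-fold dilution from DMSO stock) and incubated 16 h at 37C, 5% CO2. Viability read as ATP luminescence with CellTiter-Glo after 30 min at room temperature.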

The nature of assay [8]: TOX21_p53_BLA_p5_viability: Viability Assessment in the Tox21 HCT-116 p53 Agonism Beta-lactamase Assay, Phase 5 (AID 2283600). The method, boiled down:
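After the 460/530 nm beta-lactamase measurement, the wells received an ATP-detection luciferase reagent; signal was read 30 min later at RT. Compound treatment lasted 16 h on cells pre-incubated 5 h post-seeding.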

Assay [9] is described as follows: TOX21_p53_BLA_p2_viability: Viability Assessment in the Tox21 HCT-116 p53 Agonism Beta-lactamase Assay, Phase 2 (AID 2283591).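 Note: compound exposure lasted 16 h at 37 °C; actives lower the ATP signal meaning cytotoxicity.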 The gist of the method: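 HCT116 p53-bla cells, 4000/well, dosed after 5 h plating (217-fold dilution of DMSO stocks) and incubated 16 h at 37C. Viability taken as cellular ATP by CellTiter-Glo luminescence after 30 min RT; signal loss marks cytotoxicity.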

`O=C(OCCc1ccccc1)c1ccccc1`: the call in assay [1], in [2], in assay [3], in assay [4], in assay [5] and in [6] was inactive.

Take `C=CC(C)(O)CC/C=C(\C)CC` (stereo unspecified): the result in [1], in assay [3], in [4] and in assay [5] was inactive.

`Clc1cc(Cl)c(Cl)c(Cl)c1Cl`: the compound was called inactive in [1], in assay [2], in [7], in [3], in assay [4] and in [8]. In addition, the result in assay [6] was inactive.

In the case of `O=C(C=Cc1ccccc1)OCCc1ccccc1`, the result in [1], in assay [2], in [7], in [8] and in [6] was inactive.

For the compound `CCCCOCCOCCOC(C)=O`, the compound was called inactive in assay [1], in assay [2], in assay [7], in [3], in [4] and in assay [5]. The result in assay [8] and in [6] was inactive.

For `Nc1ncnc2nc[nH]c12`, the compound was classed as inactive in assay [1], in [2], in assay [7], in assay [3], in assay [5] and in assay [6].

For `NNS(=O)(=O)c1ccc(Oc2ccc(S(=O)(=O)NN)cc2)cc1`, the compound was classed as inactive in [1], in assay [7], in assay [5], in assay [8] and in assay [6].

Take `CCCCCC(=O)OCC`: the compound was classed as inactive in assay [1], in assay [7] and in assay [5].

As to `CCCCCC[C@@H](O)C/C=C\CCCCCCCC(=O)OCC(O)CO` (stereo partly specified), the outcome in assay [1], in [2], in assay [7], in assay [3], in assay [4] and in [6] was inactive.

As to `CCOC(=O)c1ccccc1C`, the compound was called inactive in [9], in assay [2], in assay [7], in assay [4], in assay [5] and in assay [8]. Besides, in assay [6], the outcome was inactive.

In the case of `CC(=O)C(C)C`, the compound was called inactive in assay [9], in [3], in assay [5], in assay [8] and in assay [6].

For the compound `CC12CCC(CC1)C(C)(C)O2`, the result in [9], in assay [2], in [7], in assay [3], in assay [5] and in [6] was inactive.

For the compound `CC(C)c1cc(C(C)C)cc(C(C)C)c1`, the call in assay [9], in assay [3], in [4] and in assay [6] was inactive.

In the case of `CC1=CC(C)C(C=O)CC1` (stereo unspecified), the result in assay [2], in [3], in assay [5] and in [6] was inactive.

For `COC(=O)CC(C)CCC=C(C)C` (stereo unspecified), the outcome in assay [2], in [7], in [3], in [4], in [5] and in assay [8] was inactive.

As to `C=C[Si](OCCOC)(OCCOC)OCCOC`, the result in assay [9], in assay [7], in assay [3], in [4], in assay [5] and in assay [8] was inactive.

With `Cc1ccccc1CCO`, the result in assay [9], in assay [7], in assay [3], in assay [5] and in assay [6] was inactive.

On to `O=S(=O)(O)c1ccc(N=Nc2c(O)ccc3ccccc23)cc1`, for which the compound was called inactive in [9], in assay [2], in assay [7], in assay [3], in [5] and in assay [8]. The result in [6] was inactive. For the same compound, the AC50 in assay [4] was 44 µM (active).

For `CCc1cccc(C)c1N`, the compound was called inactive in assay [9], in [2], in [7], in assay [3], in assay [4] and in [5]. Further, the compound was classed as inactive in assay [8] and in assay [6].

Consider `CCC(C)C(=O)OCCc1ccccc1` (stereo unspecified), for which the result in [2], in [3], in assay [5] and in assay [8] was inactive.

Turning to `CC1=CC=C(C(C)C)CC1`, the outcome in assay [1], in [5] and in assay [8] was inactive.

As to `CCCCCCOC(=O)CCCCC(=O)OCCCCCC`, the call in assay [9], in assay [2], in assay [7] and in assay [4] was inactive.

For the compound `CC1=NN(c2ccc(S(=O)(=O)O)cc2)C(=O)C1N=Nc1ccccc1` (stereo unspecified), the call in [1], in [4] and in [6] was inactive.

As to `C[Si]1(C)O[Si](C)(C)O[Si](C)(C)O[Si](C)(C)O[Si](C)(C)O1`, the result in assay [2], in assay [8] and in assay [6] was inactive.

Turning to `O=C(O)C1CCC(C(=O)O)CC1` (stereo unspecified), the result in [9], in [2], in [7] and in assay [5] was inactive. In addition, the AC50 in assay [4] is 82.4 µM (active); in assay [6] it was 85.8 µM (active).

For the compound `C=CC(=O)OCCCCCCCC(C)C`, the outcome in [2], in [7], in assay [3], in [4], in [8] and in [6] was inactive.

For `CC(=O)c1ccc(S(=O)(=O)NC(=O)NC2CCCCC2)cc1`, the result in assay [9], in assay [2], in assay [7], in [3], in [4] and in assay [5] was inactive. Besides, the compound was classed as inactive in [8] and in [6].

Regarding `CC(C)COC(=O)CC(C(=O)OCC(C)C)S(=O)(=O)O` (stereo unspecified), the call in assay [9], in [2], in assay [7], in assay [4], in assay [5] and in assay [6] was inactive.

For `O=C(O)CCCC(=O)O`, the result in assay [2], in assay [7], in [3], in assay [5], in assay [8] and in assay [6] was inactive.

For the compound `CCCCCCCC(=O)OCC(COC(=O)CCCCCCC)OC(=O)CCCCCCC`, the compound was classed as inactive in [9], in assay [2], in [7], in [3], in assay [4] and in assay [5]. Besides, the result in assay [8] and in [6] was inactive.

`C=C[C@@]1(C)CC(=O)[C@]2(O)[C@@]3(C)[C@@H](O)CCC(C)(C)[C@@H]3[C@H](O)[C@H](OC(C)=O)[C@@]2(C)O1`: the outcome in assay [9], in [2], in assay [7], in [3], in [4] and in assay [5] was inactive. The result in [8] and in assay [6] was inactive. In assay [4], the concentration at half-maximal activity (AC50) was 27.1 µM (active).

For the compound `C=C(C)C(=O)OCCOC(=O)C(=C)C`, the compound was called inactive in assay [9], in assay [2], in [7], in assay [4], in [5] and in assay [8]. In [6], the result was inactive.

Take `O=c1c(O)c(-c2ccc(O)cc2O)oc2cc(O)cc(O)c12`: the compound was classed as inactive in assay [9] and in assay [7].

Consider `C=CC(=O)OCCCCCCCCCC`, for which the outcome in assay [2], in [7], in assay [5], in [8] and in assay [6] was inactive.

Regarding `OCCCc1ccccc1`, the outcome in assay [9], in assay [2], in assay [7], in [3], in assay [5] and in assay [6] was inactive.

Turning to `Cc1cccc(C(C)(C)C)c1O`, the result in assay [9], in assay [2], in assay [3], in [4], in [5] and in assay [8] was inactive. For the same compound, the outcome in [6] was inactive.

With `CCCC1CCCC(=O)O1` (stereo unspecified), the compound was classed as inactive in assay [9], in [7], in [3], in assay [5], in [8] and in assay [6].

With `COC(=O)c1ccccc1C`, the result in [7], in assay [3], in [8] and in assay [6] was inactive.

`CCCCc1ccc(Cl)cc1`: the outcome in assay [3], in assay [4], in assay [8] and in assay [6] was inactive.

For the compound `O=C(OCc1ccccc1)c1ccc(O)cc1`, the result in [9], in assay [2], in [7], in assay [3], in assay [4] and in [5] was inactive. For the same compound, the compound was classed as inactive in assay [8] and in assay [6].

Regarding `CCCCNC(=S)NCCCC`, the result in assay [9], in assay [2], in assay [7], in assay [3], in assay [4] and in assay [8] was inactive. For the same compound, in assay [6], the result was inactive.

As to `CC1=CCC2CC1C2(C)C` (stereo unspecified), the result in assay [9], in assay [7] and in [4] was inactive.

For the compound `CCN1CN(CC)CN(CC)C1`, the call in assay [4] was inactive.

As to `CC(C)=CCl`, the outcome in [9], in assay [7], in [3], in [4], in assay [8] and in [6] was inactive.
